Laboratory results published in ChEMBL document CHEMBL3988442, “University of Dundee, Small-Polar-MMV Screening Library” (2021).
Out of some 67,000 compounds screened, about 300 (0.45%) showed an effect of 50% or more. What follows is part of a selection rich in strong results, with near analogues and random picks from the rest.

What follows are compounds tested against Polyketide synthase Pks13 (Mycobacterium tuberculosis (strain ATCC 25618 / H37Rv)) (UniProt I6X8D2) (assay: Mycobacterium tuberculosis Polyketide synthase 13 Thioesterase (PKS13)). Details: 30 µM.
Type: functional
Design: scale not given: in the data most compounds retested in dose-response had high values

Polyketide synthase Pks13 (Mycobacterium tuberculosis (strain ATCC 25618 / H37Rv)), sequence (I6X8D2 whole entry): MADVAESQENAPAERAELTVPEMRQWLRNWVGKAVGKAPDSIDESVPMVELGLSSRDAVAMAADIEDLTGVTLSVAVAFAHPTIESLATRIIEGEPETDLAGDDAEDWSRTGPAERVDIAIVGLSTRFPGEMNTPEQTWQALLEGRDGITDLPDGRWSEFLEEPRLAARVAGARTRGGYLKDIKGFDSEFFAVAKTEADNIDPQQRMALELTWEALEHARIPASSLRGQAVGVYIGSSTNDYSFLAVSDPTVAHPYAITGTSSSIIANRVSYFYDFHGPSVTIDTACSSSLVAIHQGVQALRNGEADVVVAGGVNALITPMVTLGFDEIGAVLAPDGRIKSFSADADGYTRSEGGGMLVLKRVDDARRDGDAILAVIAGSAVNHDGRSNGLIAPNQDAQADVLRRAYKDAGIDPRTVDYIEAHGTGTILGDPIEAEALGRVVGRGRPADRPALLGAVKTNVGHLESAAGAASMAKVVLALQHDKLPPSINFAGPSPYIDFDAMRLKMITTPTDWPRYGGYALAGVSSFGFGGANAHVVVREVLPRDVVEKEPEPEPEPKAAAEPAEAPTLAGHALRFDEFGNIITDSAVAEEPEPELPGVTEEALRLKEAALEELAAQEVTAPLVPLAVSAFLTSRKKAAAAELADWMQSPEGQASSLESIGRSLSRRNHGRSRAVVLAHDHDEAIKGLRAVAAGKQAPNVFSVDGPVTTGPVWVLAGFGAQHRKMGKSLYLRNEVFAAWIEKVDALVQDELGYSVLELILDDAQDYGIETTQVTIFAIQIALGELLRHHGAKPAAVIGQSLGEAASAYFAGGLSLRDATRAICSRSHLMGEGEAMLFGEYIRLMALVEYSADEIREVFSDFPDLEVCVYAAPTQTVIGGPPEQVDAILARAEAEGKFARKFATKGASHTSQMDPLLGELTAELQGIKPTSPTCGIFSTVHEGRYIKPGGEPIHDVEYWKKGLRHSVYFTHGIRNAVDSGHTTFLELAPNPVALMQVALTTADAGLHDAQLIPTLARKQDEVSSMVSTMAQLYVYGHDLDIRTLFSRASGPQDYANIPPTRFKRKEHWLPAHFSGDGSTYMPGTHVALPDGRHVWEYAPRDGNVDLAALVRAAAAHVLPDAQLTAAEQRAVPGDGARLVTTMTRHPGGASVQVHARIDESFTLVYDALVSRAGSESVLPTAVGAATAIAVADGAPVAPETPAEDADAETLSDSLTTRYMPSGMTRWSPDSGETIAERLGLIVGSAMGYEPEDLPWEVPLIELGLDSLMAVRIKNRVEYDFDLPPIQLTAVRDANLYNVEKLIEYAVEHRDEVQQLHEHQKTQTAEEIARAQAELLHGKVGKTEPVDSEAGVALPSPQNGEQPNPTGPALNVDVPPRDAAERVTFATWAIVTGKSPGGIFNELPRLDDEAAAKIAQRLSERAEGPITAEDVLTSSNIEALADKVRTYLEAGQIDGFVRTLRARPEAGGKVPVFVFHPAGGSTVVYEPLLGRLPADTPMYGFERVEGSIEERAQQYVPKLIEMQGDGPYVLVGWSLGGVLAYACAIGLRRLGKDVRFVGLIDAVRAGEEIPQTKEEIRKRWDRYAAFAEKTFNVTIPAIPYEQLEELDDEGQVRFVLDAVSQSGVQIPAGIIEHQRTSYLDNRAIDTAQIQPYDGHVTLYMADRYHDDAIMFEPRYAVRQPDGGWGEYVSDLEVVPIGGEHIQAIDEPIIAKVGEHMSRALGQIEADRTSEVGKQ

SMILES | Percent Effect [%]
CCCOC(=O)N1CCc2cccc(S(=O)(=O)N3CCOCC3)c2C1 | -4.05
c1coc(CN2C[C@@H]3OCCN(CCN4CCCC4)[C@@H]3C2)c1 | -17.4
COc1cnc(N2CC(N3CCOCC3)C2)nc1-c1ccnn1C | 54.8
Cc1nc2c(Nc3cccc(C#N)c3)nc(N)nc2n1C | 58.8
COCCCN1CCC(CNc2nccc(-c3cnn(C)c3)n2)C1 (stereo not drawn) | -31.5
COCCCNC(=O)c1cn(C(C)(C)C)c2ncccc12 | 0.73
c1ccc2oc(CCCN3CCCCC3Cn3cncn3)nc2c1 (stereo not drawn) | 58.4
CCOc1cc(C(=O)n2cc(C)cn2)cc(OCC)c1OCC | 53.3
CO[C@H]1CCN(S(=O)(=O)N(C)C)[C@@H]2CN(Cc3cccnc3)C[C@H]12 | 12.3
C/C(NC(=O)c1ccco1)=C1/C(=O)C[C@@H]2[C@H]1C2(C)C | 0.624
CCS(=O)(=O)N1CC[C@H]2O[C@H](c3nnc(C)o3)CC[C@H]21 | -8.23
CCOC1CC2(CCN(C(=O)Cc3ccccn3)CC2)C1 | 58.6
Cc1cccc(NC(=O)c2[nH]nc(C(C)C)c2Br)n1 | 73.4
O=C1C[C@H]2[C@H](CCN2C(=O)c2cc[nH]n2)N1Cc1cccnc1 | -24.8
CC(C)OCc1ncn2c1CN(Cc1ccc(F)cc1)CCC2 | -26.5
CC(C)CN1CCS(=O)(=O)[C@@H]2CCN(S(=O)(=O)N(C)C)CC[C@@H]21 | -30.1
CNC(=O)c1cc2c(nc1NCC(C)C)CCN(C)CC2 | 49.9
CN1CCCC1c1ccnc(C(=O)N(C)C2CCCCC2)c1 (stereo not drawn) | 5.64
Cc1noc(C)c1CN1C[C@@H]2OCCN(Cc3cnn(C)c3)[C@@H]2C1 | -27.8
c1cncc(OC[C@]23COC[C@H]2CN(Cc2nccs2)C3)c1 | -6.85
CC[C@H]1CN2CC[C@H]1C[C@@H]2CNC(=O)Nc1cccc(C(F)(F)F)c1 | -29.8
Cc1ccc(CN2CC[C@H]3OCC[C@@H](C(=O)N4CCCCO4)[C@@H]3C2)o1 | 16.9
CNC(=O)N1C[C@H]2N(c3ncccn3)CCC[C@@]2(C(=O)NCC2CC2)C1 | -22
Cc1cc(CNC(=O)[C@H]2CCCCN2C(=O)OC(C)(C)C)on1 | -8.92
CN(Cc1ccc(N2CCOCC2)cc1)Cc1noc(C(C)(C)C)n1 | 21.8

SMILES | Percent Effect [%]
C[C@H](NC(=O)c1cccc(CCC(C)(C)O)c1)C(N)=O | 54
CC(Nc1cnn(C)c(=O)c1Cl)c1ccc(F)c(F)c1 (stereo not drawn) | 78.5
CN1CCc2ccc(NCc3cccs3)cc2C1=O | 126
CN(C)C[C@H]1OC[C@@H]2CCN(C(=O)NCc3cccc(F)c3)C[C@@H]21 | -18.3
Cc1cc(Cn2c(=O)c3c(C(F)(F)F)cc(C)nc3n2C)on1 | 3.92
Cn1cc(CN2C[C@H]3CCC[C@@H](CNc4nccn4C)[C@H]3C2)cn1 | -23.6
Cc1noc(C)c1CN1C[C@H](OCC2CCN(C)CC2)[C@H]2COC[C@H]21 | -13.4
Cc1nc(-c2ccc(Cl)s2)sc1C(=O)NCCS(N)(=O)=O | 54
Cc1n[nH]c(C)c1CNc1ccc(-c2nc(C3CC3)no2)cn1 | 3.88
CC(=O)N1CCC(NC(=O)c2cc(Cl)ccc2O)CC1 | 95.8
COC[C@@]12CCO[C@@H]1CCN(C(=O)COc1ccccc1OC)C2 | -28.6
CCc1ccc(S(=O)(=O)NCC2CCN(c3cnccn3)CC2)s1 | 56.2
COCCNC(=O)[C@@H]1CN(c2ncccn2)C[C@H]2OCC[C@H]21 | -43.5
c1ccc(CN2CCN3C[C@H](Oc4cccnc4)C[C@H]3C2)nc1 | -35.4
CC(C)=CCN1CCN(C(=O)COc2ccccc2)[C@H]2CS(=O)(=O)C[C@H]21 | -8.58
CCn1nnc(NCc2ccc(-c3ccc(Br)cc3)o2)n1 | 31.1
Cc1ccc(N2C[C@H]3CCC[C@@]3(COc3cccnc3)C2)nn1 | -28.6
O=C(N[C@@H]1CN(Cc2ccccn2)[C@@H]2COC[C@@H]21)C1CCC1 | -11.8
O=C(C1CCOCC1)N1C[C@@H]2[C@@H](C1)OCC(=O)N2Cc1ccncc1 | -12.1
O=C(Nc1cccnc1)[C@H]1CN(C2CCCC2)C[C@H]2OCC[C@@H]12 | -36.1
CCOc1ccc(NC2CCN(CC(F)(F)F)C2=O)cc1C (stereo not drawn) | 7.36
COc1ccc(-c2cc(C3CC3)c(C#N)c(N)n2)cc1F | -126
O=C(NCc1ccccc1)c1nnc2ccc(N3CCOCC3)cc2n1 | 50.8
Cn1cncc1-c1nnc([C@H]2CCN(Cc3ncc[nH]3)C2)o1 | 61
Cc1cccc(CN2C[C@@H]3CN(C(=O)C4CCOC4)C[C@@H]3C2=O)c1 (stereo partly drawn) | -8.77

SMILES | Percent Effect [%]
CC(=O)N1C[C@@H](c2ccsc2)[C@@H]2CN(CC3CCCCC3)CC[C@@H]21 | 18
O=C1O[C@@H]2CN(c3ccccn3)C[C@@H]2N1CCCc1ccc(F)cc1 | -15.8
O=C1CCCC2=C1C(c1cc(Cl)ccc1F)Nc1nonc1N2 (stereo not drawn) | -14.9
CN(CC(N)=O)C(=O)c1cc(Cl)c(Cl)n1C | -6.47
O=C(C1CC1)N1CCN(C(=O)C2CC(=O)N(c3ccccc3Br)C2)CC1 (stereo not drawn) | -26.4
COCCNc1nc2c(c(NCCc3cccs3)n1)CCNCC2 | -17.6
COc1cccc(-c2cc(NCCO)nc3[nH]ccc23)n1 | 7.17
CNC(=O)COc1ccc(CNc2cncc(-n3cccn3)n2)cc1 | 70.7
Cc1ccc(C(=O)N2C[C@@H](OCC3CCOCC3)[C@H]3OCCC[C@H]32)o1 | -4.11
CNc1cc(C)nc(NCc2cc(C)cc3c(C)c(C)[nH]c23)n1 | 13
COC(=O)Cn1cccc(S(=O)(=O)N2CCC(C)CC2)c1=O | 50.5
COC(=O)CNC(=O)c1nc(Cl)sc1C(C)C | -1.24
COc1ccc(CCNC(=O)C(C)Nc2cccc(C)c2C)cc1 (stereo not drawn) | 10.4
Cc1nnc([C@H]2C[C@H]3OCC[C@H]3N(S(=O)(=O)N(C)C)C2)o1 | -28.4
Cc1ccc2[nH]c(CO[C@H]3CN(C(=O)C4CC4)C[C@H]3F)nc2c1 | 17.3
Cc1cnc(N2CCN(C)CC2)nc1-c1ccnn1C | 4.24
Cc1c(C(=O)N2CCC2)nnn1-c1ccc2ncccc2c1 | -7.58
CCC[C@H]1CN(S(C)(=O)=O)C[C@@H]1NC(=O)Cc1ccc(OC)cc1 | -10.8
Cc1ccc(NC(=O)c2nc3c(s2)CCCN3C(C)C)cn1 | -9.2
COCCc1noc(-c2cn(CCc3ccccc3)nn2)n1 | 62.2
CCCOc1cccc(NS(=O)(=O)c2cc(C(=O)O)cs2)c1 | 40.8
CN(C)C(=O)c1nnc2ccc(N3CCOCC3)cc2n1 | 11.7
Cc1nc2cc(C3CCCCN3C(=O)C3CC3)nn2c(O)c1C (stereo not drawn) | 9.02
